Laboratory results reported in PubChem BioAssay.
For some assays here: Potency and affinity values are given separately. The source made the active and inactive calls. Unless noted, the rule behind the calls is not given here.

Experiments:
[1] = antimalarial activity against Dd2 strain (AID 2302;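 active = growth inhibition above 50% at the single 2 µM test dose, taken to imply half-maximal potency below 2 µM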;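 note: 0% = DMSO untreated growth and 100% = chloroquine plus artemisinin killed control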); conditions: P. falciparum Dd2 in RBCs, LDH growth readout, 72 h; at 2 µM; active compounds read high
[2] = human hepatoma cell viability loss – ATP luminescence, cytotoxicity control for P. falciparum antimalarial project, primary screen (AID 2303;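 active = inhibition above 50%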;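 note: 0% = DMSO wells and 100% = digitonin-killed cells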); conditions: HepG2 viability, 24-48 h, at 10 µM, active compounds read high
[3] = target: L-lactate dehydrogenase (Plasmodium falciparum (isolate CDC / Honduras)) (UniProt Q27743); assay: PfLDH activity inhibition – cell lysate, 3D7 strain, counter-screen for P. falciparum growth inhibition project (AID 2304);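 note: 0% = vehicle and 100% = reference inhibitor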; conditions: P. falciparum 3D7 crude extract, LDH APAD/NBT absorbance; at 2 µM; active compounds read high
L-lactate dehydrogenase (Plasmodium falciparum (isolate CDC / Honduras)), sequence (Q27743 whole entry, looked up): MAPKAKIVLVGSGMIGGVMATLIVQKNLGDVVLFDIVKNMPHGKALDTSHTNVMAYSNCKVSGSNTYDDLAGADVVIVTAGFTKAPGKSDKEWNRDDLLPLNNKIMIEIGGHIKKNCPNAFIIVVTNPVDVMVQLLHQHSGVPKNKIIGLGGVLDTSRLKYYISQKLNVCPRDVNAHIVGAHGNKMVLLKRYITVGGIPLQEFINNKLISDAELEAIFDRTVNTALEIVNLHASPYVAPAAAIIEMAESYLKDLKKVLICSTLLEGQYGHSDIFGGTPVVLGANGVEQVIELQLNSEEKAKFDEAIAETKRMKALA

[4] = inhibition of 3D7 malaria parasite growth – strain 3D7 (AID 2306);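 note: 0% = DMSO wells and 100% = chloroquine plus artemisinin control wells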; conditions: P. falciparum 3D7 erythrocytic growth, LDH absorbance, 72 h; at 2 µM; active compounds read high
[5] = target: Calcium-dependent protein kinase 1 (Plasmodium falciparum (isolate 3D7)) (UniProt P62344); assay: PfCDPK1 kinase inhibitors, biochemical, TCAMS library (AID 1159585; cut-off not given, nearly all actives have IC50 up to about 0.98 µM;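 note: inhibitors leave more ATP so luminescence rises with inhibition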); conditions: recombinant PfCDPK1, Kinase-Glo ATP depletion luminescence
Calcium-dependent protein kinase 1 (Plasmodium falciparum (isolate 3D7)), sequence (P62344 whole entry, looked up): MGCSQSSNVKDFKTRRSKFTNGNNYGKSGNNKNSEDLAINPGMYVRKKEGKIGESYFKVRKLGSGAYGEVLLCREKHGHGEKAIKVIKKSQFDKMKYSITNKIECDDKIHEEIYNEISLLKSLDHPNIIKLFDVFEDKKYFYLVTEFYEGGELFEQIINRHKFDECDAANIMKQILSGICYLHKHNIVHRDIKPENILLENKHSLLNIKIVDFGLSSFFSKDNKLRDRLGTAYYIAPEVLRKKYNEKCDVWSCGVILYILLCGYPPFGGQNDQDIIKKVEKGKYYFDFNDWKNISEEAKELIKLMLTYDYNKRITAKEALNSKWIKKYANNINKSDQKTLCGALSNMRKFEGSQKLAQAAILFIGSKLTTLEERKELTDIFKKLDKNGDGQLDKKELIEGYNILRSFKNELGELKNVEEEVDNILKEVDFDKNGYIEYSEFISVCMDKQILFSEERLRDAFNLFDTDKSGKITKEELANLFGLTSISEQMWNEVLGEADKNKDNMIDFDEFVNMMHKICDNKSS

[6] = target: Plasmodium falciparum protein kinase 6 (PK6, PF3D7_1337100) (UniProt Q8IDW1); assay: PfPK6 kinase inhibitors, biochemical, TCAMS library (AID 1159586); conditions: recombinant PfPK6, Kinase-Glo ATP depletion luminescence
Plasmodium falciparum protein kinase 6 (PK6, PF3D7_1337100), sequence (Q8IDW1 1-305): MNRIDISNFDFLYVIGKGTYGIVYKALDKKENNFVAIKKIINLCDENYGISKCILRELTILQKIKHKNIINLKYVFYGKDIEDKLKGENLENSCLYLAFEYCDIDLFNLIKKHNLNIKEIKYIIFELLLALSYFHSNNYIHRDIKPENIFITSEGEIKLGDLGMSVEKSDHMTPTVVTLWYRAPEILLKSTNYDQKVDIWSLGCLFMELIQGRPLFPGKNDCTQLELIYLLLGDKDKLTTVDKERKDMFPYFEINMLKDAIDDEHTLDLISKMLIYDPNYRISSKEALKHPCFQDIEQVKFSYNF

[7] = target: Protein kinase 7 (PK7), Plasmodium falciparum 3D7 (PF3D7_0213400) (UniProt Q7YTF7); assay: inhibition of Plasmodium PK7 catalytic activity – biochemical, TCAMS antimalarial set, Kinase-Glo luminescence (AID 1159587); conditions: recombinant PfPK7, Kinase-Glo ATP depletion luminescence
Protein kinase 7 (PK7), Plasmodium falciparum 3D7 (PF3D7_0213400), sequence (Q7YTF7 1-343): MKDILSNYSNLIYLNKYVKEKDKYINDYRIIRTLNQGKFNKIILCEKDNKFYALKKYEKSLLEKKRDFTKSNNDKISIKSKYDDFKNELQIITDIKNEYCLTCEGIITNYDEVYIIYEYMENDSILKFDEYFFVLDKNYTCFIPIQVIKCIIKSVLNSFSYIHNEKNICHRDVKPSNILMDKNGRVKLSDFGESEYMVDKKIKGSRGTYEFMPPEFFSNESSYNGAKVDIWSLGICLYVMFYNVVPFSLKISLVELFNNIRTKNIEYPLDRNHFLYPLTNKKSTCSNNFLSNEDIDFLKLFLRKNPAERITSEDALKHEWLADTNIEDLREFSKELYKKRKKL

[8] = target: Calcium-dependent protein kinase 4 (Plasmodium falciparum (isolate 3D7)) (UniProt Q8IBS5); assay: PfCDPK4 kinase inhibitors, biochemical, TCAMS library (AID 1159588; cut-off not given, nearly all actives have IC50 up to about 0.91 µM); conditions: recombinant PfCDPK4, Kinase-Glo ATP depletion luminescence
Calcium-dependent protein kinase 4 (Plasmodium falciparum (isolate 3D7)), sequence (Q8IBS5 whole entry, looked up): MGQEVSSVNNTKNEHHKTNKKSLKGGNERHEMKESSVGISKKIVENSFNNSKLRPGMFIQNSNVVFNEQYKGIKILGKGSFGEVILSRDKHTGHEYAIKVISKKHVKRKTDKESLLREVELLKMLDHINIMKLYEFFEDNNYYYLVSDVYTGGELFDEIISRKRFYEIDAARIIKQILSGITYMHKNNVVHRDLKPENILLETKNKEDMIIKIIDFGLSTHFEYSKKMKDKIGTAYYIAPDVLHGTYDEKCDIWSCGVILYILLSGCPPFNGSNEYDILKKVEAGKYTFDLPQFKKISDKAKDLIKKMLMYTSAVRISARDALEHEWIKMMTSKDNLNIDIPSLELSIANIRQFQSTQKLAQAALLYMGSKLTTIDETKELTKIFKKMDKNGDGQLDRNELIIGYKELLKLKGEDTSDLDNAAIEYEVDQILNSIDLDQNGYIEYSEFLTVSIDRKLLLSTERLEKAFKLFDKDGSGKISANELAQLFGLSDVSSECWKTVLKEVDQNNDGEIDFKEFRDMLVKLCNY

F380Y = assay: BK channel mutant inhibitors and activators – cell-based, U2OS BacMam, thallium flux, beta subunits, selectivity assay, profiling panel (AID 1259406;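 active = thallium flux through the channel raised or lowered by more than 3 SD from vehicle-only wells, actives on both sides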;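 note: initial slope of Thallos dye fluorescence rise after thallium is added; log ratio against the mean of 0.3% DMSO vehicle wells on the same plate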); conditions: U2OS BacMam BK variants, at 30 µM
F380Y/beta1 = assay: as above; conditions: U2OS BacMam BK variants, at 30 µM
F380Y/beta2Delta = assay: as above; conditions: U2OS BacMam BK variants, at 30 µM
F380Y/beta4 = assay: as above; conditions: U2OS BacMam BK variants, at 30 µM
[9] = target: Calcium-activated potassium channel subunit alpha-1 (Homo sapiens) + Leucine-rich repeat-containing protein 26 (Homo sapiens) (UniProt Q12791+Q2I0M4); assay: as above; conditions: U2OS BacMam BK variants, F380Y/Slo1WT/gamma1, at 30 µM
Calcium-activated potassium channel subunit alpha-1 (Homo sapiens) + Leucine-rich repeat-containing protein 26 (Homo sapiens), sequence (Q2I0M4 whole entry, looked up, one chain of several): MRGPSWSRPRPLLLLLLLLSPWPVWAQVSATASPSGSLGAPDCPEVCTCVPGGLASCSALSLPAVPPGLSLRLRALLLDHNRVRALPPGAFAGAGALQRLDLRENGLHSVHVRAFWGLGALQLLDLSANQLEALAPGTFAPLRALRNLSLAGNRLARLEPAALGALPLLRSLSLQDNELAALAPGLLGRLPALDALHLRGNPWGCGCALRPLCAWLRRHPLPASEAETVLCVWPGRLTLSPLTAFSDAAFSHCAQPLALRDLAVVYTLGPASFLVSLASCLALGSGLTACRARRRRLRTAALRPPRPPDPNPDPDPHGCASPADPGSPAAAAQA

R275C = assay: as above; conditions: U2OS BacMam BK variants, at 30 µM
R275C/beta1 = assay: as above; conditions: U2OS BacMam BK variants, at 30 µM
R275C/beta2Delta = assay: as above; conditions: U2OS BacMam BK variants, at 30 µM
R275C/beta4 = assay: as above; conditions: U2OS BacMam BK variants, at 30 µM
R275C/Slo1WT/beta2 = assay: as above; conditions: U2OS BacMam BK variants, at 30 µM

CC(Cc1ccc(S(=O)(=O)N(C(C)C)C(C)C)cc1)NCC(O)c1cccc(C(F)(F)F)c1 (stereo not drawn)
inactive: inhibition [2] 21% | inhibition [3] 4% | outcome [5] | outcome [6] | outcome [7] | outcome [8]
active: growth inhibition [1] 93% | growth inhibition [4] 96%

CN(Cc1ccccc1)C1CCN(CCc2c[nH]c3ccc(F)cc23)CC1
inactive: inhibition [2] 28% | inhibition [3] 5% | outcome [5] | outcome [6] | outcome [7] | outcome [8]
active: growth inhibition [1] 91% | growth inhibition [4] 100%

CN1CC=C(c2c[nH]c3ccc(OCc4ccccc4)cc23)CC1
active: growth inhibition [1] 97% | growth inhibition [4] 95%
inactive: inhibition [2] -2% | inhibition [3] -2% | outcome [5] | outcome [6] | outcome [7] | outcome [8]

Cc1cc(N(C)C2CCN(C)CC2)nc(Nc2ccc(Cl)cc2)n1
active: growth inhibition [1] 90% | growth inhibition [4] 98%
inactive: inhibition [2] 15% | inhibition [3] -6% | outcome [5] | outcome [6] | outcome [7] | outcome [8]

O=c1c2ccccc2[nH]c(=S)n1-c1ccccc1
inactive: log fold change Tl+ flux (F380Y) -0.0122 | log fold change Tl+ flux (F380Y/beta1) 0.0064 | log fold change Tl+ flux (F380Y/beta2Delta) 0.0408 | log fold change Tl+ flux (F380Y/beta4) 0.0104 | log fold change Tl+ flux [9] 0.0486 | log fold change Tl+ flux (R275C) -0.0195 | log fold change Tl+ flux (R275C/beta1) 0.0238 | log fold change Tl+ flux (R275C/beta2Delta) -0.000731 | log fold change Tl+ flux (R275C/beta4) 0.00834 | log fold change Tl+ flux (R275C/Slo1WT/beta2) -0.0521

Cc1csc2sc(C=C(C#N)C#N)c(C)c12
inactive: log fold change Tl+ flux (F380Y) 0.0324 | log fold change Tl+ flux (F380Y/beta1) -0.023 | log fold change Tl+ flux (F380Y/beta2Delta) 0.0231 | log fold change Tl+ flux (F380Y/beta4) 0.00092 | log fold change Tl+ flux [9] 0.0126 | log fold change Tl+ flux (R275C) 0.0225 | log fold change Tl+ flux (R275C/beta1) 0.0369 | log fold change Tl+ flux (R275C/beta2Delta) 0.00343 | log fold change Tl+ flux (R275C/beta4) 0.00359 | log fold change Tl+ flux (R275C/Slo1WT/beta2) 0.0163

CCCCCCC(C)(C)c1cc(O)c2c(c1)OC(C)(C)c1ccncc1-2
active: growth inhibition [1] 99% | growth inhibition [4] 95%
inactive: inhibition [2] 4% | inhibition [3] 1% | outcome [5] | outcome [6] | outcome [7] | outcome [8]

CC(Cc1ccc(SC(C)(C)C)cc1)NCC(O)c1cccc(Cl)c1 (stereo not drawn)
inactive: inhibition [2] 14% | inhibition [3] -7% | outcome [5] | outcome [6] | outcome [7] | outcome [8]
active: growth inhibition [1] 99% | growth inhibition [4] 99%

CCCCCCC(C)c1cc(O)c2c(c1)OC(C)(C)c1ccncc1-2 (stereo not drawn)
inactive: inhibition [2] -3% | inhibition [3] -4% | outcome [5] | outcome [6] | outcome [7] | outcome [8]
active: growth inhibition [1] 61% | growth inhibition [4] 100%

CN1CC=C(c2c[nH]c3ccc(C(=O)c4nccs4)cc23)CC1
active: growth inhibition [1] 73% | growth inhibition [4] 89%
inactive: inhibition [3] 7% | outcome [5] | outcome [6] | outcome [7] | outcome [8]
